Data taken from PubChem BioAssay (NCATS).

Each molecule was assayed against Glucocorticoid receptor (Homo sapiens) (UniProt P04150) (assay: GR-GFP Redistribution (AID 450)). Settings: U2OS GR-GFP nuclear translocation, laser cytometry, 2 h; series mostly up to 20.6 µM;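 active = compounds whose dose series gives a full or clear partial fitted curve of increased nuclear translocation; inconclusive = weak partial curve or effect only at the top dose; inactive = no dose-dependent translocation response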.
Sequence of Glucocorticoid receptor (Homo sapiens) (P04150 whole entry, looked up): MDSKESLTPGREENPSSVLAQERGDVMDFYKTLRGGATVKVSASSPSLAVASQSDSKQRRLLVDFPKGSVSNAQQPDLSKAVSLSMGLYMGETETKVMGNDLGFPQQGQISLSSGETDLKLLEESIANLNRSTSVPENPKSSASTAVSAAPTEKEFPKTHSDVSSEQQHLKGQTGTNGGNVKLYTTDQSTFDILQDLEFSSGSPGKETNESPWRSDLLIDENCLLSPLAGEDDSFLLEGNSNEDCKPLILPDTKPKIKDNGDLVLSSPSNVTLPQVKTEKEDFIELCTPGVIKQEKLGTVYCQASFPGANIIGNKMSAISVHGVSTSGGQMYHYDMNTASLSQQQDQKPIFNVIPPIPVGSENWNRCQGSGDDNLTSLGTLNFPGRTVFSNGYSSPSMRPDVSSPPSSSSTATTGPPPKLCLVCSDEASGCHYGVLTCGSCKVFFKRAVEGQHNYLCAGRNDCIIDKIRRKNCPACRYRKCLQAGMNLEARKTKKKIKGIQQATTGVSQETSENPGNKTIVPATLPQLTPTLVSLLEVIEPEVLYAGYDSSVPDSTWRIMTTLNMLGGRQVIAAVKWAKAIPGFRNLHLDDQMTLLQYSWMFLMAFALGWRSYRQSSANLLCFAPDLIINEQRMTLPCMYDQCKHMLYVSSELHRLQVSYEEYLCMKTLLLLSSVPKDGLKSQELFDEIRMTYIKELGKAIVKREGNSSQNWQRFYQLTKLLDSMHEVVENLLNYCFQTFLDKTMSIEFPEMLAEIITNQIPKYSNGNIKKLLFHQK
Potency is the fitted concentration of half-maximal effect.

Potency, inactive:
O=C(/C=C/c1ccccc1)c1ccccc1 > 20.6 µM
COC(=O)C1C(=O)CC(C)(O)C(C(=O)OC)C1c1ccccc1F (stereo not drawn) > 20.6 µM
CCOC(=O)CSC1=C(C#N)C(=O)NC(c2ccc(OC)c(OC)c2)S1 (stereo not drawn) > 20.6 µM
Cn1ncc2nnn(-c3ccccc3)c(=O)c21 > 20.6 µM
Cc1cc(=O)oc(C)c1C(=O)NCCN1CCOCC1 > 20.6 µM
O=C(c1ccccc1)c1cc(-c2ccccc2)on1 > 20.6 µM
CCOC(=O)COc1ccc(Oc2nc(C)cc(OC)n2)nn1 > 20.6 µM
CCSc1nc(O)c(C2OC(=O)c3c2ccc(OC)c3OC)c(=O)n1-c1ccccc1 (stereo not drawn) > 20.6 µM
